Giardia FBPA inh – inhibitors of Giardia lamblia fructose-1,6-bisphosphate aldolase. Potency, µM (series often up to 59.6 µM), inactives show top-dose activity, negative = inhibition, hits mostly inhibitors. A8B2U2. 0.71% of 290,000 active. purified Giardia FBPA; note: potency is the fitted concentration of half-maximal effect; % is set by controls: 0 for no effect and ±100 for the full control effect; nearly all actives have a fitted effect of over 55% in size
Target sequence (A8B2U2 whole entry, looked up): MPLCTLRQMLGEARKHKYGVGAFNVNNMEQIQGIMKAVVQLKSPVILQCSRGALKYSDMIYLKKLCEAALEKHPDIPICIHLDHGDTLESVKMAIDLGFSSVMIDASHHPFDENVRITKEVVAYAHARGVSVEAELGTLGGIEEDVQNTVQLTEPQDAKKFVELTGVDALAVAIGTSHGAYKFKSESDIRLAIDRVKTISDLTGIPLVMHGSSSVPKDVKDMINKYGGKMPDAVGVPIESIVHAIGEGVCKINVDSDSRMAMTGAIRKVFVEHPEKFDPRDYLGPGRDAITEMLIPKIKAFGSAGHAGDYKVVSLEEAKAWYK
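40 nM FBPA preincubated 10 min at RT with compound (up to 57.5 uM final), then substrate plus GAPDH/TPI/NAD/arsenate coupling and diaphorase/resazurin added. Fluorescence read after 20 min at RT, 525/598 nm.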
Cycloheximide cs – affects cycloheximide protein synthesis inhibition readout, counter-screen. cell reporter, cycloheximide protein synthesis inhibition counterscreen. max response, %. 12% of 300,000 active; in the data active = max response mostly above about 13%, no sharp cut-off; inactive = mostly below about 14%; note: read at 38.3 µM for the half of the compounds with a filed dose; 0% is about no effect
Tb PYK inh – blocks Trypanosoma brucei pyruvate kinase. Potency, µM (top dose mostly 76.8 µM), for the others: at the highest dose activity, negative = inhibition, usual class: inhibitors. TbPYK enzyme, Kinase-Glo Plus ATP luminescence, 45 min. 0.12% of 410,000 active; note: potency is the fitted concentration of half-maximal effect; % is set by controls: 0 for no effect and ±100 for the full control effect; nearly all actives have a fitted effect of over 50% in size
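Screened from lowest to highest concentration, compounds were pinned into TbPYK/substrate mixtures, and ADP (130 uM final) was added. Plates sat at room temperature for 45 min prior to Kinase-Glo Plus detection by luminescence.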
Shiga inhibitor – blocks Shiga toxin action in Vero cells; Vero cells, Shiga toxin protein synthesis inhibition reporter; inhibition, % at 38.7 µM; 9.2% of 290,000 active; in the data active = inhibition mostly above about 28%, no sharp cut-off; inactive = mostly below about 43%; note: 0% is about no effect
LmPK inhibitor – inhibitors of Leishmania mexicana pyruvate kinase | Q27686 | purified LmPK, Kinase-Glo ATP luminescence, 1 h | Potency, µM (doses to about 57.5 µM), without a hit: top-dose activity change, negative = inhibition, hits mostly inhibitors | 0.37% of 290,000 active | AID 1721; note: potency is the fitted concentration of half-maximal effect; % is set by controls: 0 for no effect and ±100 for the full control effect
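In 50 mM imidazole pH 7.2 with 7 mM MgCl2, LmPK (0.1 nM) turned over PEP (0.5 mM) and ADP (0.1 mM) for 1 h at room temperature. Luciferase read-out of ATP.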
RE007 growth inh – less growth of the S. pombe RE007 Vpr strain. S. pombe RE007 Vpr strain, BacTiter-Glo ATP luminescence, 24 h. Potency, µM (titrated, usually from 92.2 µM), inactives show at the highest dose activity change, negative = less growth, most hits filed as inhibitors. 0.21% of 360,000 active. AID 651644; active = well fitted falling curve with a large enough effect; inconclusive = small, poorly fitted or top-dose-only effect; inactive = no such curve, though single readings can be large or run the other way; note: potency is the fitted concentration of half-maximal effect; % is set by controls: 0 for no effect and ±100 for the full control effect; nearly all actives have a fitted effect of over 50% in size
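Fission yeast RE007 carrying one integrated HIV-1 vpr copy, seeded at OD 0.01 in PMG+AL medium with 23 nL pinned compound. Grown 24 h at 30 degrees; viability read by BacTiter-Glo luminescence after 5 min.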
* = called active by the depositor; ? = inconclusive; . = not tested or not shown; + = active, no number; [ ] = dose if it differs, or a comment. The full list was thinned out, with hits kept by preference. Unless noted, calls come from the whole dose curve; as a rule, active = well fitted curve in the direction sought with a large enough effect; inconclusive = small, poorly fitted or top-dose-only effect, or another doubt; inactive = no such curve, though single readings can be large; an effect the other way counts as inactive or inconclusive.

SMILES | Giardia FBPA inh | Cycloheximide cs | Tb PYK inh | Shiga inhibitor | LmPK inhibitor | RE007 growth inh
COC1=NS(=O)(=O)c2ccccc21 | 2% | -2 | 1% | -12 | -6% | 14%
CC1(C)OC(C(O)(c2cc(F)c(F)c(F)c2)c2cc(F)c(F)c(F)c2)C(C(O)(c2cc(F)c(F)c(F)c2)c2cc(F)c(F)c(F)c2)O1 (configuration not stated) | -1%[12.9 µM] | . | . | . | . | .
Cc1ccc(C)c(/C=N/Nc2ccccn2)c1 | 0% | 20* | 2% | 53* | 4% | ?
COc1cccc(CN(C)Cc2c(O)ccc3ccccc23)c1 | -22% | 26 | 0% | 24* | -1% | -16%
CCOc1ccc(CCNC(=O)c2ccc(CS(=O)Cc3ccccc3Cl)o2)cc1 (configuration not stated) | 7% | 16* | 5% | 35 | 1% | 2%
COc1cccc(CNC(=O)C2CCN(S(=O)(=O)c3c(C)noc3/C=C/c3cccs3)CC2)c1 | . | . | 4% | . | . | .
CSc1ccc(CN(C)C(=O)C(Cc2ccccc2)NC(=O)c2ccccc2)cc1 (configuration not stated) | . | 40* | -11% | 65* | -12% | -13%
O=C(NCc1ccc2c(c1)OCO2)c1cccc([N+](=O)[O-])c1 | 0% | 1 | -10% | -5 | -7% | 14%
COc1ccc(CCNC(=O)c2ccc(=O)[nH]c2)cc1 | -1% | 0 | -2% | 26 | -2% | 4%
N#CC1=C2SCN(Cc3ccco3)CN2C(=O)CC1c1ccccc1F (configuration not stated) | ? | -1 | ? | -3 | -8% | -21%
CN1C(=O)C(O)(CC(=O)c2cccnc2)c2ccccc21 (configuration not stated) | -1% | -4 | 1% | -3 | 2% | 5%
Cc1cccc(OCC(=O)Nc2ccc3c(c2)OCO3)c1C | -6% | 55* | -9% | 67 | 2% | ?
Clc1cccc(Cl)c1COn1nnc2ccccc21 | -18% | 25* | 4% | 37 | -8% | -19%
Cc1cc(C(=O)N/N=C2\CCCC(=O)C2)c(C)o1 | . | . | -6% | . | . | 2%
Nc1nnc(CSc2ccc(Cl)cc2)s1 | 2% | 50* | -5% | 42 | 1% | -6%
Cc1cccc(C(=O)OC(C)CN2CCOCC2)c1 (configuration not stated) | 0% | 28* | -2% | 69 | 12% | 1%
CCn1c(/C=C/c2ccccc2[N+](=O)[O-])nc2ccccc2c1=O | -1% | 11 | -2% | 27 | -12% | -5%
COc1ccccc1NC(=O)c1sc2nc(C)c(C(=O)Nc3ccc(C)cc3C)c(-c3ccc(Br)cc3)c2c1N | . | . | -8% | . | . | .
Nc1nnc(SCCOc2cccc(Br)c2)s1 | . | 11 | -3% | 46 | 1% | -8%
COc1ccccc1CNC(=O)CCCCn1c(=O)c2ccccc2n(Cc2ccccc2F)c1=O | . | . | 1% | . | . | .
Cc1ccc(-c2nnn3c2nc(NC(C)C)c2ccccc23)cc1 | 4% | 14* | -8% | 20 | -2% | -7%
Cc1ccc(SCc2cn3ccccc3n2)cc1 | -1% | 32* | 1% | 66* | -20% | ?
CC(C)(C)C(=O)N/C(N)=N/c1nc2ccccc2o1 | -25% | 50* | 7% | 71* | 3% | ?
CCCCN(C)CCNC(=O)c1cc2c(=O)n(C)c3ccccc3c2n1C | . | . | 3% | . | . | .
Clc1ccccc1-c1nnc(COc2ccccc2)o1 | . | . | 1% | . | . | .
SMILES | Giardia FBPA inh | Cycloheximide cs | Tb PYK inh | Shiga inhibitor | LmPK inhibitor | RE007 growth inh
COc1ccc([N+](=O)[O-])cc1-c1[nH]c(-c2ccc(C(=O)O)cc2)nc1-c1ccccc1 | -15% | 1 | -1% | -9 | -3% | 7%
COc1cccc(-c2nc(CCl)cs2)c1 | -7% | 37* | -1% | 57* | -6% | 8%
Cc1ccc(C(=O)Nc2nnc(-c3ccc(C(C)(C)C)cc3)s2)cc1 | 1% | 25 | -6% | 36* | -1% | 8%
CCOC(=O)C1(Cc2ccc(OC)cc2)CCN(S(C)(=O)=O)CC1 | -4% | 47* | -4% | 50* | 17% | -9%
Cc1cccc(NC(=O)CN(C)S(=O)(=O)c2cccs2)c1 | -5% | 15* | -4% | 101* | -6% | -4%
Cc1ccc(C(C)(O)CS(=O)(=O)Cc2ccccc2)cc1 (configuration not stated) | 16% | 16* | -2% | 19 | 2% | 10%
CC(=O)Nc1ccc2nc(C3CCCCC3)[nH]c2c1 | . | 11 | 5% | 3 | 0% | -14%
NS(=O)(=O)c1ccc(N/N=C/c2ccc(O)c(O)c2O)c([N+](=O)[O-])c1 | 7.9µM* | -2 | -21% | -4 | -6% | -18%
CC(C)CN(CCNC(=O)c1cc(-c2cccs2)nc2ccccc12)CC(C)C | . | . | 3% | . | . | .
O=C(N/N=C/c1ccc(O)cc1O)/C(=C/c1ccccc1)CCO | -22% | 19* | -7% | -2 | 0% | -2%
COc1ccc(CCNC(=O)c2ccc3c(c2)CCN3S(C)(=O)=O)cc1OC | . | . | -7% | . | . | .
COc1ccc(CCNC(=O)c2nc(-c3cccs3)no2)cc1OC | -4% | -2 | -9% | 7 | 1% | -17%
COC(=O)c1ccc(C(NC(=O)OCc2ccccc2)/C(=C/[C@@H](C)C(=O)NCc2nc3ccccc3s2)c2cccnc2)cc1 (some centres not stated) | -8% | . | . | . | . | .
Nc1ccc2oc(-c3cccs3)nc2c1 | -15% | 46* | 0% | 86* | -20% | -7%
CC(=O)c1ccc(NC(=O)c2ccc(-n3cnnc3)cc2)cc1 | . | . | 5% | . | . | .
Cc1nc2ccc(NC(=O)N3CCCCC3)cc2nc1C | -13% | 12 | 4% | 19 | -1% | 4%
O=C(COC(=O)c1cccs1)NCc1ccc2c(c1)OCO2 | 2% | 40* | 4% | 69* | 1% | -15%
O=C(Nc1nonc1-c1ccc(Br)cc1)c1ccco1 | . | . | -2% | . | . | .
CCCCNC(=O)Nc1nc2ccc(CC)cc2s1 | 5% | 34* | -3% | 73* | 4% | 12%
Clc1cccc(Cl)c1/C=C/c1nc2ccccc2[nH]1 | -14% | 31* | -5% | 78* | ? | ?
Cc1ccc(CNC(=O)c2ccc(N3CCCC3)c(NC(=O)Nc3ccc(C)cc3)c2)cc1 | . | . | -2% | . | . | .
COc1cccc(NC(=O)CN(C)C(=O)c2ccc(-c3ccc(Cl)cc3)o2)c1 | . | . | 6% | . | . | 3%
Cc1cc(NC(=O)Cc2ccc(Br)cc2)no1 | -9% | 5 | -9% | 18 | 3% | 1%
O=C(Nc1ccc(N2CCN(C(=O)c3ccco3)CC2)cc1)c1ccccc1Br | . | 9 | -5% | -30 | -23% | 4%
Cc1cccc(Cn2cc(S(=O)(=O)c3ccccc3)c(=O)c3cc(F)c(N4CCOCC4)cc32)c1 | . | . | -5% | . | . | .
COC(=O)c1ccc2[nH]c(C)cc(=O)c2c1 | 10% | -3 | -2% | 30 | 0% | 21%
CC(C)c1ccc2oc(-c3ccc(NC(=O)c4ncn[nH]4)cc3)nc2c1 | 7% | 49* | 4% | 86* | 2% | 7%
O=C(CSc1nncc2ccccc12)Nc1ccc(C(=O)O)cc1 | . | 21* | 0% | 6 | -8% | -3%
S=c1[nH]nc(-c2ccc3ccccc3n2)o1 | -17% | -4 | -21% | -5 | ? | -12%

Screening results: PubChem, National Center for Advancing Translational Sciences (NCATS)
